Experimental data: PubChem BioAssay AID720650 (Broad Institute, 2013)
Values without a mark were called inactive. Active and inactive are the calls of the source. How the calls were made is not given here.

Experiment: Biochemical counterscreen for C difficile toxins, absence of UDPG, inhibitor dose response (AID 720650)

| SMILES | AC50 |
| --- | --- |
| NC(=O)c1ccc2c(=O)c(O)c(-c3cc(Cl)c(N)c(Cl)c3)[nH]c2c1 | inactive |
| COc1ccc(-c2ccc3c(c2)[C@H]2[C@H](CCN2C(=O)CN2CCOCC2)[C@@H](CO)N3)cc1 | 11 µM (active) |
| COc1ccc(/C=C\c2onc(C)c2S(=O)(=O)N2CCC(C(=O)NCCC(C)C)CC2)cc1 | inactive |
| CCC(=Nc1ccccc1)C1=C(O)CCCC1=O | inactive |
| Cc1ccc(C(=O)NCCn2cc(SCC(=O)Nc3cc(C)on3)c3ccccc32)cc1 | inactive |
| CCOc1ccc2c(C)nc(NC3=NC(C)(C)C=C(C)N3)nc2c1 | inactive |
| COc1cc(/C=N/Nc2ccccn2)ccc1O | > 39 µM |
| COc1cccc(C(=O)Nc2ccc3c(c2)C(=O)N(C)[C@@H]2CC[C@H](CC(=O)NCCCN4CCOCC4)O[C@@H]2CO3)c1 | inactive |
| Cc1nc(SCC(=O)N2CCNC2=O)c(C#N)c(C)c1C | inactive |
| O=C(O)C1C(=O)NCC1c1ccccc1 (stereo unspecified) | inactive |
| COc1cccc2cc(/C(C)=N/NC(=O)c3ccco3)oc12 | inactive |
| Cc1ccc(-c2csc(NC(=O)/C=C/c3ccco3)c2C(=O)O)cc1 | inactive |
| C[C@H](CO)N1C[C@H](C)[C@H](CN(C)Cc2ccc(Oc3ccccc3)cc2)Oc2cc(-c3ccncc3)ccc2S1(=O)=O | inactive |
| CC[n+]1ccc(/C=C/c2ccc(N(C)C)cc2)c2ccccc21 | 11.7 µM (active) |
| Cc1cnc(C(=O)OCC(=O)Nc2ccc(OCc3ccccc3)cc2)cn1 | inactive |
| CN1C(=O)c2cc(NC(=O)c3cccc(F)c3)ccc2OC[C@@H]2O[C@@H](CC(=O)NCC3CCCCC3)CC[C@@H]21 | inactive |
